The source of these data is PubChem BioAssay.

The source made the active and inactive calls. Unless noted, the rule behind the calls is not given here.

Experiment [1] can be described thus: compounds binding Alexa647 anti-His antibody – biochemical, small-molecule microarray, 635 nm fluorescence, artefact control for SMM control protein annotation, primary screen (AID 1128).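 Note: score merges feature fluorescence with signal-to-noise for each printed compound spot.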 The note with it: higher = more signal.
The subject of experiment [2] is Human papillomavirus type 1a E7 protein (residues 1-88). Put plainly: HPV1a E7 small-molecule binders, primary screen, biochemical, small-molecule microarray, residues 1-88, 635 nm (AID 1129). The note with it: small-molecule microarray binding, fluorescence 635 nm; higher = more signal.
For experiment [3], the target named is Focal adhesion kinase 1 (Homo sapiens) (UniProt Q05397). Put plainly: PTK2 protein binding on printed compound slides – biochemical, small-molecule microarray, 635/667 nm fluorescence, BSA, DTT, primary screen (AID 1130).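 Note: composite of spot emission at 667 nm and signal to noise over triplicate slides.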 The conditions noted are these: 635 nm fluorescence, higher = more signal.
In experiment [4] the test system is Fibrinogen (Alexa647-labelled). The experiment can be described thus: Alexa647-fibrinogen binding to printed small molecules – biochemical, small-molecule microarray, 635/667 nm fluorescence, artefact control for SMM control-protein annotation, profiling panel (AID 1131).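 Note: z-score merges 667 nm fluorescence with per-spot signal-to-noise over triplicate slides.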 The note with it: fibrinogen-A647 binding fluorescence, higher = more signal.
Experiment [5] deals with Follistatin (Homo sapiens) (UniProt P19883). The experiment can be described thus: FST protein binding to printed compounds – biochemical, small-molecule microarray, 635/667 nm fluorescence, primary screen (AID 1132). The conditions noted are these: 635 nm fluorescence, higher = more signal.
The target in experiment [6] is Fibroblast growth factor 2 (Homo sapiens) (UniProt P09038). The experiment can be described thus: basic fibroblast growth factor binding to printed compounds – biochemical, small-molecule microarray, 635/667 nm fluorescence, primary screen (AID 1133). The conditions noted are these: FGF2, fluorescence 635/667, higher = more signal.
Experiment [7] is described as follows: JC-1 mitochondrial potential readout, lung cancer cells – cell-based, A549, JC-1 fluorescence, basal, 24 h, 100 nL, profiling panel (AID 1138).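 Note: A549 lung adenocarcinoma cells under basal conditions with no added stimulus; test concentration not given here.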 The conditions noted are these: higher = more signal.
The test system of a further experiment is Lefty1. The experiment can be described thus: Lefty1 protein binding to printed compounds – biochemical, small-molecule microarray, 635/667 nm fluorescence, primary screen (AID 1139). The conditions noted are these: fluorescence 635/667, higher = more signal.
Experiment [8] concerns wheat germ agglutinin (Triticum aestivum), Alexa647-labelled. Put plainly: Alexa647-WGA lectin binding to printed small molecules – biochemical, small-molecule microarray, 635/667 nm fluorescence, artefact control for SMM control-protein annotation, profiling panel (AID 1140).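 Note: score merges 667 nm feature emission with signal to noise over triplicate slides.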 The note with it: WGA-A647 binding, 635 nm fluorescence, higher = more signal.
In experiment [9] the target is Luciferin 4-monooxygenase (Photinus pyralis) (UniProt P08659). The experiment can be described thus: inhibition of purified Photinus pyralis luciferase – biochemical, luminescence, purified enzyme, 2006 set, primary screen (AID 1141).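 Note: cell-free assay with purified firefly luciferase at 100 ng per well in PBS; test concentration not given here.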 The note with it: purified firefly luciferase, SteadyGlo luminescence, 30 min; higher = more signal, called active from +8 up or from −8 down.

For experiment [10], the system named is Wnt5a (protein binding on small-molecule microarray). The experiment can be described thus: small molecules binding Wnt5a protein – biophysical, small-molecule microarray, 635/667 nm fluorescence, primary screen (AID 1142).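 Note: fluorescence read at 667 nm with signal to noise per printed feature.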 The note with it: 635 nm fluorescence, higher = more signal.
A short description of experiment [11]: ATP-based viability of Huh7 replicon cells – cell-based, CellTiter-Glo luminescence, basal, 48 h, cytotoxicity control for HCV replication inhibitor project, primary screen (AID 1143).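 Note: Huh7 hepatoma cells carrying a hepatitis C replication reporter with no stimulus; test concentration not given here.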 The note with it: higher = more signal, called active from +8 up or from −8 down. For orientation: A replicon is a self-replicating genome or part of one, used to study replication in cells.

The nature of experiment [12]: Pseudomonas biofilm growth suppression – PAO1 strain, BacTiter-Glo luminescence, LB-PBS, primary screen (AID 1144). The conditions noted are these: P. aeruginosa PAO1 biofilm, 12 h, higher = more signal.
Experiment [13] can be described thus: basal CRE-LacZ reporter activity in PC12 – cell-based, unstimulated, primary screen (AID 1145). The conditions noted are these: no forskolin, luminescence, 4.5 h, higher = more signal, called active from +8 up or from −8 down.
The nature of experiment [14]: forskolin-driven CRE-LacZ activity in PC12 – cell-based, CRE-LacZ reporter, forskolin-stimulated, primary screen (AID 1146).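 Note: PC12 cells with 6xCRE LacZ reporter stimulated by forskolin 10 µM; beta-galactosidase reporter signal reflecting CREB driven transcription.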 The note with it: luminescence, 4.5 h, higher = more signal, called active from +8 up or from −8 down.
Experiment [15] concerns the target Streptavidin (Streptomyces avidinii) (UniProt P22629). The experiment can be described thus: compounds binding control protein streptavidin – biophysical, small-molecule microarray, 635/667 nm fluorescence, artefact control for SMM compound annotation, primary screen (AID 1147).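 Note: signal reflects streptavidin binding to arrayed compounds as a control protein.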 The note with it: higher = more signal.
A short description of experiment [16]: probe aInhba binding on compound microarray – biochemical, small-molecule microarray, 635/667 nm fluorescence, primary screen (AID 1148).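 Note: score merges 667nm spot fluorescence with signal-to-noise for antibody binding to printed compounds.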 The note with it: higher = more signal.
The target of experiment [17] is Torsin-1A (Homo sapiens) (UniProt O14656). Put plainly: TOR1A wild-type binding on microarray – cell lysate, small-molecule microarray, lysate, 635/667 nm, primary screen (AID 1149). The conditions noted are these: COS7 hTOR1A-WT lysate, 635 nm fluorescence, higher = more signal.
Experiment [18] has the same target. The experiment can be described thus: torsin A mutant lysate binding on microarrays – cell lysate, small-molecule microarray, COS7 lysate, 635/667 nm fluorescence, primary screen (AID 1150).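 Note: score pools 667 nm emission and signal to noise measuring lysate protein binding.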 The note with it: COS7 hTOR1A mutant lysate, 635 nm fluorescence, higher = more signal.
For experiment [19], the system named is Sonic hedgehog protein (Shh). Put plainly: Sonic hedgehog microarray binding compounds – biochemical, small-molecule microarray, 635/667 nm fluorescence, primary screen (AID 1151).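 Note: Shh protein binding to compounds spotted on small-molecule microarray slides; score combines spot fluorescence intensity with signal-to-noise across triplicate slides.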 The conditions noted are these: 635 nm fluorescence, higher = more signal.

Luciferin 4-monooxygenase (Photinus pyralis), sequence (P08659 whole entry, looked up): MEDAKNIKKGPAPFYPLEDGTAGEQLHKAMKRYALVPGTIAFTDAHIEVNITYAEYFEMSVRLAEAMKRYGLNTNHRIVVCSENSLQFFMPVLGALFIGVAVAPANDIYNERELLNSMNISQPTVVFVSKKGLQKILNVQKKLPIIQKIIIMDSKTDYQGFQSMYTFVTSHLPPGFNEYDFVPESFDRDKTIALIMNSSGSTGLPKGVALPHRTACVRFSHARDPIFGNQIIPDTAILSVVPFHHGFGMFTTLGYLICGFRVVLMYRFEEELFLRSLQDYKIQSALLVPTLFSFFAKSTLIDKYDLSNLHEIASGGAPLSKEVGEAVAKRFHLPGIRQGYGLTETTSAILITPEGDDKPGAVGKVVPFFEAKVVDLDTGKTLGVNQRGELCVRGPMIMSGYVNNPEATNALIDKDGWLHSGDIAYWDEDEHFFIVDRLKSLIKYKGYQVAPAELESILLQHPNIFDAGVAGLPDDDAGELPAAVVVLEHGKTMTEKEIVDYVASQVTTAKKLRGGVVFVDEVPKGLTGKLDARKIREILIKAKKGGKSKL
Streptavidin (Streptomyces avidinii), sequence (P22629 whole entry, looked up): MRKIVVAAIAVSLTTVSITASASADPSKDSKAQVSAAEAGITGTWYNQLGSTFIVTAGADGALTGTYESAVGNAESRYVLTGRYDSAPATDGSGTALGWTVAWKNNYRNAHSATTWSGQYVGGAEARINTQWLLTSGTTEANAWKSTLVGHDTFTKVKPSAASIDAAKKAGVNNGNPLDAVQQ
Fibroblast growth factor 2 (Homo sapiens), sequence (P09038 whole entry, looked up): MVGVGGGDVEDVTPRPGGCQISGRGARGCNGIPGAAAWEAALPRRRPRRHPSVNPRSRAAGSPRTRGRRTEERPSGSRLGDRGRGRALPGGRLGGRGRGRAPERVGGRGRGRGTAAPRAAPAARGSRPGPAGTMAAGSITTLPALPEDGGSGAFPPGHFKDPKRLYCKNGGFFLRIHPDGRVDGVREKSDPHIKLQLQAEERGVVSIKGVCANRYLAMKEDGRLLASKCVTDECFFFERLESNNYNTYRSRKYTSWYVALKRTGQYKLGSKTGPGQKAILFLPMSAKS
Focal adhesion kinase 1 (Homo sapiens), sequence (Q05397 whole entry, looked up): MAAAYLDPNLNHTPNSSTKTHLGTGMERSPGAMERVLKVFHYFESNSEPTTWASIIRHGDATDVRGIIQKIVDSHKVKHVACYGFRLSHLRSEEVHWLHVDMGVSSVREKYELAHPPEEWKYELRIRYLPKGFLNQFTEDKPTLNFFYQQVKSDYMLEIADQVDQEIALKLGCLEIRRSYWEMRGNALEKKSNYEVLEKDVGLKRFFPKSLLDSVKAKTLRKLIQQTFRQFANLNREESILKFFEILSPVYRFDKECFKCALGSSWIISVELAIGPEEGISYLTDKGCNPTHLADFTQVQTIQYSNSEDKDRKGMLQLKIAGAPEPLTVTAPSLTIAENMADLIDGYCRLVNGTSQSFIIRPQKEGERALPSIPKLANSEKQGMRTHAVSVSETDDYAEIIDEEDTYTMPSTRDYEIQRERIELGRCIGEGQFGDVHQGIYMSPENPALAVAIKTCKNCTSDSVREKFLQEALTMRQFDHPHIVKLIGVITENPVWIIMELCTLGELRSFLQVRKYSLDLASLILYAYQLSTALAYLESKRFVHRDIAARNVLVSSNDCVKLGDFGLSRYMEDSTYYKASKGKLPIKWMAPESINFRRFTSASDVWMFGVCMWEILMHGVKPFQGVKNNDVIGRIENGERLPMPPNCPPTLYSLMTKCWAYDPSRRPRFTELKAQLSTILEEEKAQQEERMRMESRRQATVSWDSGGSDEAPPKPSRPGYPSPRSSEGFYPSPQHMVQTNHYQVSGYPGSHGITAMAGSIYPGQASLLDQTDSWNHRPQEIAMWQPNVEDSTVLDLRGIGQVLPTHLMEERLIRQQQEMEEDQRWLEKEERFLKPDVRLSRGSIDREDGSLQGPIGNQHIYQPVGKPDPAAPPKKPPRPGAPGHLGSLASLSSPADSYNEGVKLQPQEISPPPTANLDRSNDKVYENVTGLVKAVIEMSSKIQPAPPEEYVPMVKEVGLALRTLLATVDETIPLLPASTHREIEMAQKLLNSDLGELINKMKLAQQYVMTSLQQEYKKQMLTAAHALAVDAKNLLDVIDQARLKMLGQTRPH
Follistatin (Homo sapiens), sequence (P19883 whole entry, looked up): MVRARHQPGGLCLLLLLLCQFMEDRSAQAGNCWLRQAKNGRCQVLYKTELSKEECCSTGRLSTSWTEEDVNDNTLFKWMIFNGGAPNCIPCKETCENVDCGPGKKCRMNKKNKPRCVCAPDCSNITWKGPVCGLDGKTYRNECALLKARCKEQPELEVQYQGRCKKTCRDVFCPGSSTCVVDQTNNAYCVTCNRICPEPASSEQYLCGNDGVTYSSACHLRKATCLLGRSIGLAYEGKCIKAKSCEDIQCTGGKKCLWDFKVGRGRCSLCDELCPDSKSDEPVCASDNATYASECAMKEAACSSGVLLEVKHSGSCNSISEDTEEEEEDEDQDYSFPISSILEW
Torsin-1A (Homo sapiens), sequence (O14656 whole entry, looked up): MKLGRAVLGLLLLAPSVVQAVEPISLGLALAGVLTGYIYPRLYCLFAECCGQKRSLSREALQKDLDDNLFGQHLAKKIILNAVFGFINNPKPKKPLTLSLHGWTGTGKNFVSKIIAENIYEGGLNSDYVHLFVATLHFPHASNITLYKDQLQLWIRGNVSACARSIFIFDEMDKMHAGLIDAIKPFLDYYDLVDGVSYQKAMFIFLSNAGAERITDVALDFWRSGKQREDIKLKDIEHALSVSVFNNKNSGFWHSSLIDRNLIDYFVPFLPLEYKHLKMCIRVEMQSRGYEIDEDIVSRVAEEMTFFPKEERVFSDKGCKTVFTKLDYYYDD

For the compound `COC(=O)[C@@]1(Cc2ccc(OC)cc2)[C@H]2c3cc(C(=O)N(C)C)n(Cc4ccccn4)c3C[C@H]2CN1C(=O)c1ccccc1`, the composite z-score in experiment [1] was 1.57; in experiment [2], 0.451; in [3], 1.44; in [4], 0.547; in experiment [5], -0.363; in experiment [6] it was -0.567. Also, the composite z-score with Lefty1 is -0.805; in experiment [8], 1.35; in experiment [10], 0.164; in [15] it was 2.57; in experiment [16], 0.322; with Torsin-1A (Homo sapiens) [17] it was 0.192. Moreover, the composite z-score in the experiment with Torsin-1A (Homo sapiens) [18] is 1.59; in experiment [19] it was -0.403. The z-score in experiment [7] was 0.332; in experiment [9], 1.6 (inactive); in experiment [11] it was -1.17 (inactive); in experiment [12], 0.691 (inactive); in experiment [13], 1.16 (inactive); in experiment [14], 0.97 (inactive).
For the compound `[N-]=[N+]=Nc1ccccc1[C@H]1OC(c2ccc(OCCCO)cc2)=N[C@@]1(CCS(=O)(=O)c1ccccc1)C(=O)NCC(O)CO` (stereo not given in full), the composite z-score in experiment [1] worked out at 1.52; in experiment [2], 0.94; in experiment [3] it was 0.605; in experiment [4], 1.07; in experiment [5] it was 1.27; in [6], 0.057. Besides, the composite z-score with Lefty1 was -0.0179; in experiment [8], 0.914; in experiment [10], 0.751; in experiment [15], 1.29; in [16], 0.15; with Torsin-1A (Homo sapiens) [17], 1.26. For the same compound, the results for the composite z-score (with Torsin-1A (Homo sapiens) [18]; in experiment [19]) were 0.774 and -1.02, respectively. For the same compound, the z-score is 0.233 in experiment [7]; -9.88 (active) in experiment [9]; -1.46 (inactive) in [11]; 0.732 (inactive) in [12]; 0.848 (inactive) in [13]; -0.249 (inactive) in [14].
Take `CCOC(=O)C1=CC[C@@H](c2ccccc2)N(S(=O)(=O)c2ccc(C)cc2)[C@H]1c1ccccc1C`: the composite z-score in experiment [1] is 0.109; in [2], 0.893; in experiment [3], 0.0769; in experiment [4], 0.394; in [5], 0.74; in experiment [6] it was 0.545. For the same compound, the composite z-score with Lefty1 was 0.384; in experiment [8] it was 0.406; in experiment [10], 0.572; in experiment [15] it was 1.05; in experiment [16], -0.15; with Torsin-1A (Homo sapiens) [17], 0.339. In addition, the composite z-score with Torsin-1A (Homo sapiens) [18] is 0.581; in experiment [19], -0.19. Also, the z-score in experiment [7] was 1.86; in experiment [9], 2.49 (inactive); in experiment [11], -2.81 (inactive); in [12], -0.953 (inactive); in experiment [13] it was 0.0707 (inactive); in experiment [14], 0.285 (inactive).
As to `CN1C(=O)C2C=CC(C(O)C3CC=CCC3)N(N(c3ccccc3)c3ccccc3)C2C1=O` (stereo not given), the composite z-score in [1] was 0.118; in [2], -1.42; in [3], 0.102; in experiment [4], 0.0963; in experiment [5], 0.988; in experiment [6], -0.179. The composite z-score in the experiment with Lefty1 came to 0.449; in experiment [8], 0.259; in experiment [10], 0.155; in [15] it was 0.184; in [16] it was 0.027; in the experiment with Torsin-1A (Homo sapiens) [17], 0.36. In addition, the figures for the composite z-score (with Torsin-1A (Homo sapiens) [18]; in [19]) were -0.368 and 0.0122, respectively. For the same compound, the z-score in experiment [7] is 0.43; in [9] it was 0.529 (inactive); in experiment [11], 0.909 (inactive); in experiment [12], 0.472 (inactive); in experiment [13] it was 0.629 (inactive); in experiment [14], 0.47 (inactive).
